Legend:
[1] = target: T1, Ephrin type-B receptor 1 (Homo sapiens) (UniProt P54762); details: at 10 µM
T1 sequence (whole entry): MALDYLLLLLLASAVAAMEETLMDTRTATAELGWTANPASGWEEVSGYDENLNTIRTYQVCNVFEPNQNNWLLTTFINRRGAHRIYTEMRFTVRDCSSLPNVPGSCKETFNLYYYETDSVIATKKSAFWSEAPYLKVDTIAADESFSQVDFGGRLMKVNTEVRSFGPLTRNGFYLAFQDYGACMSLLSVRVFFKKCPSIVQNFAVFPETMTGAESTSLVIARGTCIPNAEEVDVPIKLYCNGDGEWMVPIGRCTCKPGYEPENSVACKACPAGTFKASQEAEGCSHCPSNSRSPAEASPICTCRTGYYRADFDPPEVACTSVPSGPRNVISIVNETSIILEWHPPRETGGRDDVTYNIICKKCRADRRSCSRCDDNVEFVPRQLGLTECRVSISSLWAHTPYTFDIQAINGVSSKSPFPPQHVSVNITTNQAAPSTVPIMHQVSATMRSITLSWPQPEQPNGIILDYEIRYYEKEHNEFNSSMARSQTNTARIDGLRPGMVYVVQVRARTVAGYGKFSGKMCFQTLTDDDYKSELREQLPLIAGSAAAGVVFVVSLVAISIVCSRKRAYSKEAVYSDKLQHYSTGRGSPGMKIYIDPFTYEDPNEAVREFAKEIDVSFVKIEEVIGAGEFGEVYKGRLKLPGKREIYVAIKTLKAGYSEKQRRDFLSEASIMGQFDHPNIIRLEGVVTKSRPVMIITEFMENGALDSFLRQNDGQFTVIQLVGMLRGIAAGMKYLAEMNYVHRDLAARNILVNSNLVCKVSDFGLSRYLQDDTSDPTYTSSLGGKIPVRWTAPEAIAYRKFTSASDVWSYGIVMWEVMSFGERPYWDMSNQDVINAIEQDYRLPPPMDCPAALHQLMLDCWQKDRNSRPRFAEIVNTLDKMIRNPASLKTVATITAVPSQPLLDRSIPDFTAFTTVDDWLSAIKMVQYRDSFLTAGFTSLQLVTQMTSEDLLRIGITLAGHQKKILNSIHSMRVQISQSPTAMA

[2] = target: T2, Ephrin type-B receptor 2 (Homo sapiens) (UniProt P29323); details: at 1 µM
T2 sequence (whole entry): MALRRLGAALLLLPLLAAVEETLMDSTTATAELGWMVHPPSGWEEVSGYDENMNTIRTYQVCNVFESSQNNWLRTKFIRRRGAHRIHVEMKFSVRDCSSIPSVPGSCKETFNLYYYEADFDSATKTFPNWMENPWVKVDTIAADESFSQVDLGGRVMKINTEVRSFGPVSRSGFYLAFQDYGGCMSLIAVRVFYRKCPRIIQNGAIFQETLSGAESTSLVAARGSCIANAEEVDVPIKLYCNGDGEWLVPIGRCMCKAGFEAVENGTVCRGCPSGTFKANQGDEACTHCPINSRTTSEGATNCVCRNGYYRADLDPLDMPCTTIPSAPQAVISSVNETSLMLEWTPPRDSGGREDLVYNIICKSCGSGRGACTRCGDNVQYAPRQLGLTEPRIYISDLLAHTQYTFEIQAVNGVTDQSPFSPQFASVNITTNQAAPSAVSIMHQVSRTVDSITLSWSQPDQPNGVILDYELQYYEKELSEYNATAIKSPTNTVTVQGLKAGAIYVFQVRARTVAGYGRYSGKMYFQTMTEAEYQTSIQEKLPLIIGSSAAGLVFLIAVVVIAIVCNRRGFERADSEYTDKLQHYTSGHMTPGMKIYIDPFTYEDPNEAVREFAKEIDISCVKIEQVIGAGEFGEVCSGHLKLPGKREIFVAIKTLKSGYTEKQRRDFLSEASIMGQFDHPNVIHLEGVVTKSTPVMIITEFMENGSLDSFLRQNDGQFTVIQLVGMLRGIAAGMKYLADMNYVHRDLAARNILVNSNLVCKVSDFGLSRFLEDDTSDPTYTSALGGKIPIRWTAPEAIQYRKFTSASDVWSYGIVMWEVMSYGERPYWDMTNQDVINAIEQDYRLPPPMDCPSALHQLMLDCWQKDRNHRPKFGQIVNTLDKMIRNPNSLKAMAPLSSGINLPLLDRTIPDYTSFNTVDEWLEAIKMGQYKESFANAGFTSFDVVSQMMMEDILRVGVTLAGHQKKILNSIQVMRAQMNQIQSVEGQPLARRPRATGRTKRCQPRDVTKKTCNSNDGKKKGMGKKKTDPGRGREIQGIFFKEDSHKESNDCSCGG

[3] = target: T2, Ephrin type-B receptor 2 (Homo sapiens); details: at 10 µM
[4] = target: T3, Ephrin type-B receptor 3 (Homo sapiens) (UniProt P54753); details: at 1 µM
T3 sequence (whole entry): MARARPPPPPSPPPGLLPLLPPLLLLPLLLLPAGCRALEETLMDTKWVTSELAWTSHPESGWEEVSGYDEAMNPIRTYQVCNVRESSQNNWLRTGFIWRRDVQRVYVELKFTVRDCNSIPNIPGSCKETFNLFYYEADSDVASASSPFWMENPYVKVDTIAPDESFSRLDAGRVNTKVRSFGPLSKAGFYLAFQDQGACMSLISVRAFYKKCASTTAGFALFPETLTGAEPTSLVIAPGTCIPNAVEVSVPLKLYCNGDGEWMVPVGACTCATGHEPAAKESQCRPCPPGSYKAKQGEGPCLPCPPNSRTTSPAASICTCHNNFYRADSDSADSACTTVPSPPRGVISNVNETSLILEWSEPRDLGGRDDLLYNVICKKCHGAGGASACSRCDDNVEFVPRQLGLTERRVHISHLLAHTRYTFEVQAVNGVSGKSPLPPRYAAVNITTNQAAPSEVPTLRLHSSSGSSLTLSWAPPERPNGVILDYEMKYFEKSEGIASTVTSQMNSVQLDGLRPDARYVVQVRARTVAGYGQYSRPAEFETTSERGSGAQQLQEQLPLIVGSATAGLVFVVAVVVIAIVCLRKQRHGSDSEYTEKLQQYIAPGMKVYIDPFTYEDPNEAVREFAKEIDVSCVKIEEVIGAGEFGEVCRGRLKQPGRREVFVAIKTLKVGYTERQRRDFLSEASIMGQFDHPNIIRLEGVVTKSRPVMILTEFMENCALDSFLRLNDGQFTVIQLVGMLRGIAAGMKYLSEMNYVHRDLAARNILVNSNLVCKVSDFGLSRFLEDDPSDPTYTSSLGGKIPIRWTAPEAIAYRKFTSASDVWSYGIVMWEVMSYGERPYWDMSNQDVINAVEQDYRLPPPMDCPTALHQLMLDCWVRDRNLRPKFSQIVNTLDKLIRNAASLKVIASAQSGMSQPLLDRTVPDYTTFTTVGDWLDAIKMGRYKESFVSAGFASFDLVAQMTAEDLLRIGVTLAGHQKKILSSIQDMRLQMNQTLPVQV

[5] = target: T3, Ephrin type-B receptor 3 (Homo sapiens); details: at 10 µM
[6] = target: T4, Ephrin type-B receptor 4 (Homo sapiens) (UniProt P54760); details: at 1 µM
T4 sequence (whole entry): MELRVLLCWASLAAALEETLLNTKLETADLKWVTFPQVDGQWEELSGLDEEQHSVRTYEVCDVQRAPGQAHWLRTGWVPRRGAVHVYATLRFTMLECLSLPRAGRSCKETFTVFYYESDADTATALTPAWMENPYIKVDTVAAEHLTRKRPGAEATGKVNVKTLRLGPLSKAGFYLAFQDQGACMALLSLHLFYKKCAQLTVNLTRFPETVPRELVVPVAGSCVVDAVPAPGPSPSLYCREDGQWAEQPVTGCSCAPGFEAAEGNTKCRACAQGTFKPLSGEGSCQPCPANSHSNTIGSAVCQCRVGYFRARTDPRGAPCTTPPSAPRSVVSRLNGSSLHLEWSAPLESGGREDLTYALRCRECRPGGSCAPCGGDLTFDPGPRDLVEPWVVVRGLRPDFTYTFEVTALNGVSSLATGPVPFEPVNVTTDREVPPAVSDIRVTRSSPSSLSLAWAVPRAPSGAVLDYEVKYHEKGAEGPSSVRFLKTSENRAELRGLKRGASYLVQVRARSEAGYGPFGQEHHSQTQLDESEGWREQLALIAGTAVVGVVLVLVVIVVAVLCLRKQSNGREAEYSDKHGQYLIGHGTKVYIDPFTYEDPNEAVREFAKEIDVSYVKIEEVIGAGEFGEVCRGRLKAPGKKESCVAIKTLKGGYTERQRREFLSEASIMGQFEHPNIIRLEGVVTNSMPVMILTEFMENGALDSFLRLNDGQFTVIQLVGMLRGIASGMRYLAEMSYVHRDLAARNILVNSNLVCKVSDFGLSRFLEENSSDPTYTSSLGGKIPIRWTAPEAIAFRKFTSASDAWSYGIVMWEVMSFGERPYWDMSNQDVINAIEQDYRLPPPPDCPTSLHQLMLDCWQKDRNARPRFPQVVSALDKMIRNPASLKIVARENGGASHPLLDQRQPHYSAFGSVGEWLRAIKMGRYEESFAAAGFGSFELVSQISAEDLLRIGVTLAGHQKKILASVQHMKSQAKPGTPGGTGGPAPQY

[7] = target: T4, Ephrin type-B receptor 4 (Homo sapiens); details: at 10 µM
[8] = target: Receptor tyrosine-protein kinase erbB-4 (Homo sapiens) (UniProt Q15303); details: at 1 µM
Receptor tyrosine-protein kinase erbB-4 (Homo sapiens), sequence (Q15303 whole entry): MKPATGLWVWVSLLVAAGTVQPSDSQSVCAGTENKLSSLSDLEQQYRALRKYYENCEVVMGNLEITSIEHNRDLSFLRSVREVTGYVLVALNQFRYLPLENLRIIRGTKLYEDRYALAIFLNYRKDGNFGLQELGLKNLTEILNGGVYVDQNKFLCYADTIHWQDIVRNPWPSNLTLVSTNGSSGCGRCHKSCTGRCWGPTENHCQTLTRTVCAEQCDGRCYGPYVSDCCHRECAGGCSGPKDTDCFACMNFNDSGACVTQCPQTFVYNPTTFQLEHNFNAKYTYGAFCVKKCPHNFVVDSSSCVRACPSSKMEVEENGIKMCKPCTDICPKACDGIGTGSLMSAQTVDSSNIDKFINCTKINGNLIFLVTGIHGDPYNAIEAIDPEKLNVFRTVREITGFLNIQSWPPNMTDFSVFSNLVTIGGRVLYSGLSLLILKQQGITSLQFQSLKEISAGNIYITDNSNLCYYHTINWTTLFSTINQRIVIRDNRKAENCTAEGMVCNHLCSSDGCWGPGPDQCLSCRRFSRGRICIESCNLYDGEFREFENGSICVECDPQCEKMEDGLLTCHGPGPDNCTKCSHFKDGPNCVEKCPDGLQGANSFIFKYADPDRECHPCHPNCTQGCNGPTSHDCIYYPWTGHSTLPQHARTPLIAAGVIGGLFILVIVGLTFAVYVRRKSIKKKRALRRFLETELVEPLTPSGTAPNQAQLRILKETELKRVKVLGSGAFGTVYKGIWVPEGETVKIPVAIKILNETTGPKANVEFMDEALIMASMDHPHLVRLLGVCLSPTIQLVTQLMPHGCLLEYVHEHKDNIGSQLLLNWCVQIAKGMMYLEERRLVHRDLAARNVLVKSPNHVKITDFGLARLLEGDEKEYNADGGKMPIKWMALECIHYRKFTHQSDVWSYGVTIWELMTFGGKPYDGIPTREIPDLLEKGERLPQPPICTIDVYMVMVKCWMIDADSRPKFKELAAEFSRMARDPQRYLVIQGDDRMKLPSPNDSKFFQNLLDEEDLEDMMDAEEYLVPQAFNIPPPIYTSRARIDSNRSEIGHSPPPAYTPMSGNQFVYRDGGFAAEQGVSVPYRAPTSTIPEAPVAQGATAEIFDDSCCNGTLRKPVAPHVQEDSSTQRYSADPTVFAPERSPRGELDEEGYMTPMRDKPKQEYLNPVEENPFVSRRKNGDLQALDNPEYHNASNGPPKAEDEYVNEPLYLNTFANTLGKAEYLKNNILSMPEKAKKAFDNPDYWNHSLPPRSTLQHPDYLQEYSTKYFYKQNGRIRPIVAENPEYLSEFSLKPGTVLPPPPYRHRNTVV

[9] = target: Receptor tyrosine-protein kinase erbB-4 (Homo sapiens) (UniProt Q15303); details: at 10 µM
[10] = target: Focal adhesion kinase 1 (Homo sapiens) (UniProt Q05397); details: at 1 µM
Focal adhesion kinase 1 (Homo sapiens), sequence (Q05397 2-1052 limits assumed): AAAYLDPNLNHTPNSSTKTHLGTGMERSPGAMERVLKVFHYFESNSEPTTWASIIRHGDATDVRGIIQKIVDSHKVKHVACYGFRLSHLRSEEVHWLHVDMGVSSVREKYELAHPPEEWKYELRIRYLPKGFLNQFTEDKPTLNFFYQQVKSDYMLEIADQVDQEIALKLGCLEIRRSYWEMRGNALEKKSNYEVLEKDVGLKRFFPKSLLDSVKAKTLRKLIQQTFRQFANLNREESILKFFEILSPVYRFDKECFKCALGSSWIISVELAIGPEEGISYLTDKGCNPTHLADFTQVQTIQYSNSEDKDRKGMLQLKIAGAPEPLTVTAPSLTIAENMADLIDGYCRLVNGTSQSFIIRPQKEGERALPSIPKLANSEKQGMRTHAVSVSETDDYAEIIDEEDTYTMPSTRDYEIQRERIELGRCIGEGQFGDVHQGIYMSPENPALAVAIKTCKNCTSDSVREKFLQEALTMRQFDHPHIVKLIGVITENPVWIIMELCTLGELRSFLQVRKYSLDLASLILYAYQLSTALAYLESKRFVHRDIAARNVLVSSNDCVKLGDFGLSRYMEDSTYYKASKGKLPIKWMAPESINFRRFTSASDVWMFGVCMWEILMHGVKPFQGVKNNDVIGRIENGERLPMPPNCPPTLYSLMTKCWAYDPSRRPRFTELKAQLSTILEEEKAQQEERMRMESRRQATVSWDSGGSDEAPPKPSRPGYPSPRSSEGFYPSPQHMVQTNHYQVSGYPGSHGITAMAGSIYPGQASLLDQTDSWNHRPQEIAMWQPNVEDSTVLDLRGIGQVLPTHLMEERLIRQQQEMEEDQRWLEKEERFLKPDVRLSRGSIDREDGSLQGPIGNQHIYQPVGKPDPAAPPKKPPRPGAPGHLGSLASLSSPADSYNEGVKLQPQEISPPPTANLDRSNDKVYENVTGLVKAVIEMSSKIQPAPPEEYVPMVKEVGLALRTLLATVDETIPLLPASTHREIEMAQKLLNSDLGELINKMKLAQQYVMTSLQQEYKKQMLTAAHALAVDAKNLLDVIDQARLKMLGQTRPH

[11] = target: Focal adhesion kinase 1 (Homo sapiens) (UniProt Q05397); details: at 10 µM
[12] = target: Fibroblast growth factor receptor 1 (Homo sapiens) (UniProt P11362); details: at 1 µM
Fibroblast growth factor receptor 1 (Homo sapiens), sequence (P11362 22-822 limits assumed): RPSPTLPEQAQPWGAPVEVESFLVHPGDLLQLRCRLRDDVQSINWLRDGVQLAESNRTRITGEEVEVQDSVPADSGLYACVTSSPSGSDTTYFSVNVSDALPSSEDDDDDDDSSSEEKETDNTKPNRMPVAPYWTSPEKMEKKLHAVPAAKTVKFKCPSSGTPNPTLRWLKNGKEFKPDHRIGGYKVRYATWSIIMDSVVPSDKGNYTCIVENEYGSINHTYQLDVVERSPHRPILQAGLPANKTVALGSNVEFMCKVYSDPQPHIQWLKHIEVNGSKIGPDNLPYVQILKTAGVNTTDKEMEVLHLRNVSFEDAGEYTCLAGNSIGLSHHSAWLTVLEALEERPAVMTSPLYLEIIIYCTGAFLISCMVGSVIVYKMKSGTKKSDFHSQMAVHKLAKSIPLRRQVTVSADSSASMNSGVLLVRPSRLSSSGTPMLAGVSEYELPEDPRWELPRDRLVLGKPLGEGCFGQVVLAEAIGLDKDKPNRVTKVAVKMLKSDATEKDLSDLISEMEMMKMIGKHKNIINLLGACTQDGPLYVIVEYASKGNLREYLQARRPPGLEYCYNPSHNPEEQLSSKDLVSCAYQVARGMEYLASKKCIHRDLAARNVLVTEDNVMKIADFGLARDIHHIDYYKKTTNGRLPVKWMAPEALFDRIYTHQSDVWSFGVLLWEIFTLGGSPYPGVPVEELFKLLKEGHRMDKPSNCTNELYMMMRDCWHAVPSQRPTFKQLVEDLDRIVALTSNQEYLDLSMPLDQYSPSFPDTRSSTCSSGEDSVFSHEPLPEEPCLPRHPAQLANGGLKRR

[13] = target: Fibroblast growth factor receptor 1 (Homo sapiens) (UniProt P11362); details: at 10 µM
[14] = target: Fibroblast growth factor receptor 2 (Homo sapiens) (UniProt P21802); details: at 1 µM
[15] = target: Fibroblast growth factor receptor 2 (Homo sapiens) (UniProt P21802); details: at 10 µM
[16] = target: Fibroblast growth factor receptor 3 (Homo sapiens) (UniProt P22607); details: at 1 µM
Fibroblast growth factor receptor 3 (Homo sapiens), sequence (P22607 23-806 limits assumed): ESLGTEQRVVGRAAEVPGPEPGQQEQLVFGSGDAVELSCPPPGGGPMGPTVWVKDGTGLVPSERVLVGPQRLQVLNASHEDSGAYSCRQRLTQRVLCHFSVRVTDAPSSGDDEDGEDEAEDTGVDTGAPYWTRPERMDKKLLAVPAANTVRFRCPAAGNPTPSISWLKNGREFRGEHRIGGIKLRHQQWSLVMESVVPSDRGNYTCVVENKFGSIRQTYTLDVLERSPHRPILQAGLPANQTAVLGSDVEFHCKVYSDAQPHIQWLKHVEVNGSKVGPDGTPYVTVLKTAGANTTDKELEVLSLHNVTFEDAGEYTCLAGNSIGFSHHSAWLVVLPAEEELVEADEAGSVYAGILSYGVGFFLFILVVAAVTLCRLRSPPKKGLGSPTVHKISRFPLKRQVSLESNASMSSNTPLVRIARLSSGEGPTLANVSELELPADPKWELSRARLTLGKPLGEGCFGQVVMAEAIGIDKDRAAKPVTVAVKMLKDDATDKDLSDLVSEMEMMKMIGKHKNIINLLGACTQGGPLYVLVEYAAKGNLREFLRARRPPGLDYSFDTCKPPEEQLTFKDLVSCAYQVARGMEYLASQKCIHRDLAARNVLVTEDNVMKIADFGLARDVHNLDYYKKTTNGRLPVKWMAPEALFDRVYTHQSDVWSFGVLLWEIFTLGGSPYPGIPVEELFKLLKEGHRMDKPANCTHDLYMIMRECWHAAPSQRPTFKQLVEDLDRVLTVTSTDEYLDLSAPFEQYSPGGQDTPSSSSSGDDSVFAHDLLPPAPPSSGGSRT

[17] = target: Fibroblast growth factor receptor 3 (Homo sapiens) (UniProt P22607); details: at 10 µM
[18] = target: Fibroblast growth factor receptor 4 (Homo sapiens) (UniProt P22455); details: at 1 µM
Fibroblast growth factor receptor 4 (Homo sapiens), sequence (P22455 22-802 limits assumed): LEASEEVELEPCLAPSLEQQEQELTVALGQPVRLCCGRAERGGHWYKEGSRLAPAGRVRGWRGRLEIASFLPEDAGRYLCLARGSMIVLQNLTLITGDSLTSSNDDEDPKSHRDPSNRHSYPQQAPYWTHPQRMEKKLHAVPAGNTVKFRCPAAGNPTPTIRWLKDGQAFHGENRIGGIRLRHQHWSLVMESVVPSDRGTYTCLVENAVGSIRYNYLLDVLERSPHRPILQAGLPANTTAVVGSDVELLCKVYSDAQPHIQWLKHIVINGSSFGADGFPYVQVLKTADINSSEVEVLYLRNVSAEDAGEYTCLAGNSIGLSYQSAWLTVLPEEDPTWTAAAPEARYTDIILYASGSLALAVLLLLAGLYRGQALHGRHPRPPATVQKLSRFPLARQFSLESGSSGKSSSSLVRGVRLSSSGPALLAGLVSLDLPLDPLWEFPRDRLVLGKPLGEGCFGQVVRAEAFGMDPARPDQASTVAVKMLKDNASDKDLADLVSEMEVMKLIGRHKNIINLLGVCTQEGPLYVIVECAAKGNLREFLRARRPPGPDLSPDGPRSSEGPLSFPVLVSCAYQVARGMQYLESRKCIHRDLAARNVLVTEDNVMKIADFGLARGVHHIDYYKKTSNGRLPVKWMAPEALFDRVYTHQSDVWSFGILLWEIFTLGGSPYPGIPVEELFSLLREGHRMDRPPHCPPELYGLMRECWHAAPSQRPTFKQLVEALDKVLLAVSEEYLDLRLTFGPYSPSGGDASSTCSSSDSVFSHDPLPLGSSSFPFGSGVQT

[19] = target: Fibroblast growth factor receptor 4 (Homo sapiens) (UniProt P22455); details: at 10 µM
[20] = target: Tyrosine-protein kinase Fer (Homo sapiens) (UniProt P16591); details: at 1 µM

| SMILES | residual activity [1] | residual activity [2] | residual activity [3] | residual activity [4] | residual activity [5] | residual activity [6] | residual activity [7] | residual activity [8] | residual activity [9] | residual activity [10] | residual activity [11] | residual activity [12] | residual activity [13] | residual activity [14] | residual activity [15] | residual activity [16] | residual activity [17] | residual activity [18] | residual activity [19] | residual activity [20] |
| --- | --- | --- | --- | --- | --- | --- | --- | --- | --- | --- | --- | --- | --- | --- | --- | --- | --- | --- | --- | --- |
| CO[C@H]1C[C@@H]2CC[C@@H](C)[C@@](O)(O2)C(=O)C(=O)N2CCCC[C@H]2C(=O)O[C@H]([C@H](C)C[C@@H]2CC[C@@H](O)[C@H](OC)C2)CC(=O)[C@H](C)/C=C(\C)[C@@H](O)[C@@H](OC)C(=O)[C@H](C)C[C@H](C)/C=C/C=C/C=C/1C | 105% | 121% | 105% | 100% (inactive) | 57% | 112% | 147% | 106% | 130% | 118% | 83% | 111% | 63% | 115% | 114% | 97% | 107% | 138% | 145% | 106% |
| CCC(=O)Nc1ccc2ncnc(Nc3cccc(Br)c3)c2c1 | 97% | 105% | 55% | 111% (inactive) | 120% | 81% | 57% | 59% | 58% | 131% | 95% | 108% | 84% | 105% | 99% | 118% | 123% | 120% | 100% | 106% |
| O=C1NC(=O)/C(=C\c2ccc3nccnc3c2)S1 | 96% | 98% | 119% | 113% (inactive) | 104% | 95% | 111% | 88% | 92% | 90% | 83% | 113% | 91% | 98% | 101% | 96% | 104% | 119% | 88% | 110% |
| Cc1cc2ncc(-c3ccccc3)nc2cc1C | 106% |  | 103% | 106% (inactive) | 125% |  |  | 99% | 105% |  | 92% | 86% | 101% |  | 102% | 85% | 95% | 134% | 93% |  |
| c1ccc2c(-c3ccncc3)c[nH]c2c1 | 110% | 108% | 111% | 106% (inactive) | 112% | 111% | 108% | 88% |  |  | 65% |  | 90% | 111% | 87% |  |  | 112% | 94% | 109% |
| N#Cc1cnc2cnc(NCc3cccnc3)cc2c1Nc1ccc(F)c(Cl)c1 | 89% | 99% | 100% |  |  |  |  | 132% | 128% |  |  | 21% | 12% | 48% | 30% | 38% | 18% |  | 92% | 83% |
| Cn1nc2c3c(cccc31)C(=O)c1ccccc1-2 | 77% | 108% | 109% | 104% (inactive) |  | 87% | 83% | 93% | 90% | 95% | 65% | 110% | 66% | 103% | 76% | 112% | 77% | 90% | 88% | 87% |
| O=C1Nc2ccc(Br)cc2/C1=C\c1cc2c([nH]1)CCCC2 | 107% | 111% | 115% | 114% (inactive) | 117% | 118% | 132% | 109% | 106% | 78% | 58% | 81% | 81% | 63% | 53% |  |  |  |  | 119% |
